Compounds without any hit were thinned out: in the full panel of roughly 79,000, 15% have a hit. A number with no mark means an inactive call. The source made the active and inactive calls. No stated cut-off is given here; in the data, active means growth inhibition above about 70%; inactive means the rest.
Experiment: NCI Yeast Anticancer Drug Screen. Data for the mec2-1 strain (AID 157)
Conditions: S. cerevisiae mec2-1 strain, at 5.0 µM (retest, dose inferred, filed as 0.5), hits give high values
In short: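 Strain: mec2-1 (DNA repair/cell cycle alteration). Compound exposure, then growth measured; inhibition expressed relative to vehicle.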

Row | SMILES | growth inhibition
1 | Cc1ccc2c(c1)CC1(C2)Cc2ccc(C)cc2C1=O (stereo not given) | -20%
2 | NC1=CC(=O)c2ccccc2C1=O | 1%
3 | CCCCC(CC(=O)O)c1ccc(Cl)cc1 (stereo not given) | -43%
4 | OCCOCCO[P+]1(OCCOCCO)n2c3ccc2C(c2ccccc2)=C2C=CC(=N2)C(c2ccccc2)=c2ccc(n21)=C(c1ccccc1)C1=NC(=C3c2ccccc2)C=C1 | 100% (active)
5 | Clc1ccc2[nH]c(-c3ccccc3)c(-c3ccccn3)c2c1 | 80% (active)
6 | COc1cc(NS(C)(=O)=O)ccc1Nc1c2ccccc2nc2ccccc12 | -5%
7 | COC1/C=C/OC2(C)Oc3c(C)c(O)c4c(c3C2=O)C(=O)C=C(NC(=O)/C(C)=C\C=C\C(C)C(OC=O)C(C)C(O)C(C)C(OC(C)=O)C1C)C4=O (stereo not given) | 1%
8 | COc1ccc(CN(C)c2c(C)ccc3ccccc23)cc1 | 2%
9 | CCOC(=O)c1c(-c2ccccc2)csc1NC(=O)CBr | 11%
10 | Nc1nc2nc(I)[nH]c2c(=O)[nH]1 | -13%
11 | CC(CN(CC(=O)O)CC(=O)O)N(CC(=O)O)CC(=O)O.[Cl][Pd][Cl] (stereo not given) | 7%
12 | COC(=O)c1nc(=S)[nH]c(C(=O)OC)c1C(=O)c1ccc2ccccc2c1 | 9%
13 | O=C(Nc1ccccc1)OCCc1ccc(Br)cc1 | -23%
14 | O=C(CCN1CCCCC1)/C(=C\c1ccc(Cl)cc1)c1ccccc1 | 7%
15 | FC(F)(F)c1nc(S)cc(=S)[nH]1 | 4%
16 | CCCCC(=O)N/N=C/c1ccc([N+](=O)[O-])s1 | 7%
17 | CSC(=S)N/N=C(\C)c1nccnc1C | 7%
18 | CC(=O)Oc1cc2c(cc1OC(C)=O)OCC(c1ccccc1)C2 (stereo not given) | 5%
19 | O=Cc1ccc(O)c2ccccc12 | 1%
20 | CC(=O)N(C1=C(Cl)C(=O)c2ccccc2C1=O)c1ccc(Cl)cc1 | 99% (active)

Row | SMILES | growth inhibition
21 | Cn1c2c(c3ccccc31)CCN1C[C@@H]3CCCC[C@H]3C[C@@H]21 | 0%
22 | CCOc1ncc(Cl)c(OCC)n1 | -4%
23 | C=C1C(=O)OC2C1CC1OC2C(C)CCC/C(C)=C\CCC1(C)O (stereo not given) | 2%
24 | CCCCN(CCCC)CCC(O)(c1ccc(OC)c2ccccc12)C(O)(CCN(CCCC)CCCC)c1ccc(OC)c2ccccc12 (stereo not given) | -2%
25 | CS/C(N)=N/NC(=O)CCC(=O)Nc1cc(Cl)c(Cl)cc1Cl | 9%
26 | COc1ccc(OC)c(N=Nc2c(C)[nH]n(C(N)=S)c2=O)c1 | -3%
27 | O=C(CC(=O)c1ccccc1)CC1(O)CCCCC1 | 2%
28 | Nc1ccc2ccccc2c1Cc1c(O)ccc2ccccc12 | 0%
29 | CC[n+]1c(/C=C/c2cc(C(=O)OC)n3c2sc2ccccc23)sc2ccccc21 | 38%
30 | O=CNc1ccc2c(c1)Cc1cc(NC=O)ccc1-2 | -3%
31 | O=C1CC(c2ccccc2)C(=O)N2C(=O)CC(c3ccccc3)C(=O)N12 (stereo not given) | 2%
32 | CN1CCN(CCOC(=O)N2c3ccccc3Sc3ccccc32)CC1 | 2%
33 | COc1nc(Nc2ccc(/C=C/c3ccc(Nc4nc(OC)nc(N(CCO)CCO)n4)cc3S(=O)(=O)O)c(S(=O)(=O)O)c2)nc(N(CCO)CCO)n1 | -4%
34 | NNC(=O)NN=C(c1ccccc1)c1ccccc1 | -2%
35 | CCOC(=O)C(Br)C(Br)c1cccc([N+](=O)[O-])c1 (stereo not given) | 93% (active)
36 | CCCCCCC(O)C(CO)CCCCC (stereo not given) | -2%
37 | Oc1c(Br)c(Br)c(O)c(Br)c1Br | 7%
38 | CC(=O)n1nc2c(c1CC(C)C)C(=O)C(Nc1ccccc1)=CC2=O | 1%
39 | CC(C)(CCBr)[N+](=O)[O-] | -47%
40 | Nc1ccccc1SCc1csc(-c2ccc(Cl)cc2)n1 | -3%

Reference: PubChem BioAssay (NCI)
